The values below come from PubChem BioAssay (NCATS).

Experiment [1] deals with Lysosomal acid glucosylceramidase (Homo sapiens) (UniProt P04062). As to the kind of experiment: Glucocerebrosidase-p2 (AID 348; in the data active means potency below about 10 µM; further: potency means the concentration at half of the fitted maximal effect). Particulars: purified GBA, blue fluorogenic substrate, 40 min. The method in brief:
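Normal human glucocerebrosidase (0.2 nM) with blue fluorogenic substrate (80 uM final) in citrate/phosphate pH 5.9 with 10mM sodium taurocholate, 0.01% tween-20; 40 min RT, NaOH/glycine stop; fluorescence Ex 365/Em 440; AC50 from a titration from 0.6 nM upwards.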

A short description of experiment [2]: AP1 Signaling Pathway (AID 357; active means well fitted curve in either direction with a large enough effect, not every such curve was filed as active; further: on the % scale 0 is the no-effect control and ±100 the full control effect). Particulars: ME-180 AP-1-bla reporter, EGF-induced, beta-lactamase ratio, 5 h; at 7.69 µM (top of the series) unless noted. The method in brief:
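ME-180 cells with beta-lactamase reporter under AP-1 response element, stimulated with EC50 EGF; compounds tested in titration series, 5 h at 37 °C. CCF4 substrate added 2.5 h at room temperature; 460/530 nm emission ratio gave %activity and AC50.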

Experiment [3] concerns the target Cytochrome P450 1A2 (Homo sapiens) (UniProt P05177). As to the kind of experiment: p450-cyp1a2 (AID 410; calls by dose curve; further: potency means the concentration at half of the fitted maximal effect). Particulars: recombinant CYP1A2, luciferin-ME demethylation, luminescence; series mostly up to 57 µM. The method in brief: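 20nM CYP1A2, 100uM Luciferin-ME (=Km), 100mM KPO4; cpd 10 min RT; +NADPH regen, 60 min RT; stop/detect 20 min; luminescence. Normalized to furafylline 57 uM = full inhibition.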

Experiment [4] is described as follows: NFAT Signaling Pathway (AID 444; active means well fitted curve in either direction with a large enough effect, not every such curve was filed as active;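 further: carbachol stimulus at about its EC50 of 1 µM final; on the % scale 0 is the no-effect control and ±100 the full control effect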). As to conditions: Jurkat NFAT-bla M1, carbachol, beta-lactamase ratio, 5 h; at 7.69 µM (top of the series) unless noted. The method in brief:
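Jurkat cells carrying an NFAT-driven β-lactamase reporter and co-transfected muscarinic M1 receptor were treated with compound plus carbachol (1 uM final, an EC50 level) for 5 h at 37 °C. CCF4 loading followed for 1 h at RT; 460/530 nm ratio gave %activity.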

Experiment [5] is described as follows: Stat Signaling Pathway (AID 446; active means well fitted curve in either direction with a large enough effect, not every such curve was filed as active;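 further: ME-180 cervical cancer cells given 40 pM IL-6 alongside compound; SIE-controlled beta-lactamase reporter measured as 460/530 nm FRET emission ratio; on the % scale 0 is the no-effect control and ±100 the full control effect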). Particulars: ME-180 (cervical carcinoma) SIE beta-lactamase reporter, IL-6 stimulated, 5 h; at 7.69 µM (top of the series) unless noted. The method in brief: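 Overnight-plated ME-180 cells bearing a STAT Inducible Element beta-lactamase reporter; 5 h co-exposure to compound and 40 pM IL-6; values normalized to 300 pM IL-6 and 125 nM JAK inhibitor controls.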

In experiment [6] the target is Glucocorticoid receptor (Homo sapiens) (UniProt P04150). As to the kind of experiment: GR-EFC Redistribution (AID 451; calls by dose curve; further: potency means the concentration at half of the fitted maximal effect). Particulars: CHO-K1 GR-EFC translocation, beta-gal luminescence, 2 h. The method in brief:
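CHO-K1 cells stably expressing nuclear-localized β-gal enzyme acceptor and GR fused C-terminally to the enzyme donor fragment; ligand-driven nuclear translocation restores β-gal by complementation. Compounds titrated up to 46 uM final, 2 h at 37 °C; luminescence read.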

In experiment [7] the target is Mitogen-activated protein kinase 10 (Mus musculus) (UniProt Q61831). Nature of the experiment: JNK3 AlphaScreen Assay (AID 530; active means well fitted curve in either direction with a large enough effect, not every such curve was filed as active;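 further: kinase came from lysate of stimulated human HepG2 cells; on the % scale 0 is the no-effect control and ±100 the full control effect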). As to conditions: JNK3 lysate, c-Jun phosphorylation; series mostly up to 57.1 µM. In a few lines: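 Biotinylated GST-cJun(1-79) served as substrate for JNK3 in HepG2 lysates stimulated with IL-1beta and TNF-alpha. ATP was 10 uM final, pH 7.6. Ser73 phosphorylation was quantified by AlphaScreen (680 nm excitation).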

Experiment [8] deals with 3',5'-cyclic-AMP phosphodiesterase 4B (Homo sapiens) (UniProt Q07343). As to the kind of experiment: qHTS Assay for Inhibitors of PDE-IV (AID 607; active means well fitted activation curve with a large enough effect in the main read-out, with a control signal flat, not every such curve was filed as active; further: % of control where 0% means no effect). Particulars: HEK293 ACTOne CNG channel cells, membrane potential fluorescence; series mostly up to 22.9 µM. In a few lines:
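Live HEK293 cells with a modified cyclic nucleotide-gated (CNG) channel report intracellular cAMP via membrane-potential dye fluorescence (ex 535/em 590 nm). Endogenous PDE-IV was targeted. Compounds were tested at up to 22.9 uM final; RO 20-1724 100 uM served as control.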
(In general: qHTS replaces the single test concentration by a dilution series.)

Experiment [9] concerns the target Cytochrome P450 2C9 (Homo sapiens) (UniProt P11712). Nature of the experiment: qHTS Assay for Inhibitors and Substrates of Cytochrome P450 2C9 (AID 883). Further: on the % scale 0 is the no-effect control and ±100 the full control effect; nearly all actives have a fitted effect of over 60% in size. As to conditions: recombinant CYP2C9, luciferin-H luminescence, 60 min; series mostly up to 57.1 µM. In a few lines:
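Human CYP2C9 (10nM) hydroxylated Luciferin-H (100uM, at its KM) to luciferin in 25mM KPO4. Compound was preincubated 10 min at 37C, then NADPH regeneration started a 60 min reaction at 37C. Luminescence was read after detection reagent, normalized to 57uM sulphaphenazole.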

A short description of experiment [10]: qHTS Assay for Lipid Storage Modulators (AID 1519; calls by dose curve). Particulars: Drosophila S3 cells, BODIPY lipid droplet/cell ratio, laser cytometry, cells loaded with oleic acid. The method in brief:
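Cells seeded at 5,000 per well were treated with compounds over a concentration series and loaded with oleic acid (400 uM, as added). Lipid droplet fluorescence (488 nm excitation, 500-530 nm channel) was read by laser-scanning cytometry and normalized to 20 uM Triacsin C.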

Experiment [11] has as its target Dual specificity protein kinase CLK4 (Homo sapiens) (UniProt Q9HAZ1). As to the kind of experiment: qHTS Assay for Inhibitors of CDC-like Kinase 4 (Kinase-Glo Assay) (AID 1770). Further: on the % scale 0 is the no-effect control and ±100 the full control effect; nearly all actives have a fitted effect of over 65% in size. As to conditions: recombinant Clk4, Kinase-Glo ATP depletion luminescence; series mostly up to 66.7 µM. The method in brief: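 Inhibition was judged from remaining ATP, measured by Ultra-Glo luciferase bioluminescence after Clk4 (25 nM) had acted on RS peptide at 1 uM ATP for 4.5 hours, room temperature.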

For experiment [12] the target is unchanged. As to the kind of experiment: qHTS Assay for Inhibitors of CDC-like Kinase 4 (ADP-Glo Assay) (AID 1771). Further: on the % scale 0 is the no-effect control and ±100 the full control effect; nearly all actives have a fitted effect of over 70% in size. Particulars: recombinant CLK4, ADP-Glo luminescence; series mostly up to 80 µM. The method in brief: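 25 nM Clk4, 100 uM RS peptide, 1 uM ATP (final); 2 mM MgCl2, 0.5 mM EGTA, 2.5 mM DTT, 0.01% Triton X-100; 1 hr RT. ADP-Glo readout: ATP depletion 45 min, conversion/luciferase 30 min, luminescence.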

Experiment [13] has the same target. Nature of the experiment: qHTS Assay for Inhibitors of CDC-like Kinase 4 (ADP-FP Assay) (AID 1795).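 Further: recombinant human CLK4 phosphorylating RS repeat peptide at 1 µM ATP; on the % scale 0 is the no-effect control and ±100 the full control effect; nearly all actives have a fitted effect of over 60% in size.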 Particulars: Transcreener ADP fluorescence polarization; series mostly up to 50 µM. In a few lines:
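Inhibition of ADP formation by 6.25 nM Clk4 is measured using 1 uM ATP and 100 uM RS repeat peptide over one hour. Produced ADP displaces a fluorescent tracer from antibody, lowering polarization.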

Experiment [14] has as its target Ubiquitin carboxyl-terminal hydrolase 1 (Homo sapiens) (UniProt O94782). As to the kind of experiment: Inhibitors of USP1/UAF1: Pilot qHTS (AID 504865).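 Further: rhodamine fluorescence freed from ubiquitin-rhodamine substrate followed over time; top concentration of the series differs between compounds; on the % scale 0 is the no-effect control and ±100 the full control effect; nearly all actives have a fitted effect of over 35% in size.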 Particulars: purified USP1/UAF1, Ub-rhodamine cleavage fluorescence; series mostly up to 54.9 µM. In a few lines: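 Kinetic fluorescence assay: 1nM USP1/UAF1, 15 min compound preincubation, then 150nM Ub-Rho; 480/540 nm.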

Experiment [15] is described as follows: Counterscreen qHTS for small molecule stabilizers of the endoplasmic reticulum resident proteome: GLuc-NoTag assay (AID 1508627).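 Further: 0% = thapsigargin alone and -100% = DMSO vehicle control.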 As to conditions: Gaussia luciferase NoTag secretion counterscreen, luminescence, thapsigargin 100 nM for final 4 h; series mostly up to 76.4 µM. In a few lines:
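Secreted GLuc lacking the SERCaMP modification is measured in SH-SY5Y cells exposed to compound for 19 h and then to thapsigargin (100 nM, 4 h) to deplete ER calcium; hits retested at 11 concentrations, up to 76.6 uM.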
Background: Counterscreens check selectivity or assay interference.

Experiment [16] is described as follows: Confirmatory qHTS for small molecule stabilizers of the endoplasmic reticulum resident proteome: Secreted ER Calcium Modulated Protein (SERCaMP) assay (AID 1508628). Further: nearly all actives have a fitted effect of over 40% in size. Further: potency means the concentration at half of the fitted maximal effect. Particulars: SERCaMP secreted luciferase ER calcium/proteostasis reporter; series mostly up to 76.3 µM. The method in brief: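 GLuc-SERCaMP-expressing SH-SY5Y cells, pretreated 16 h with compound, are challenged with thapsigargin to empty ER calcium stores; after 4 h, coelenterazine is added directly to the medium and luminescence is imaged.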

Experiment [17] addresses Glucocorticoid receptor (Homo sapiens) (UniProt P04150). As to the kind of experiment: GR-GFP Redistribution (AID 450;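 active means compounds whose dose series gives a full or clear partial fitted curve of increased nuclear translocation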; further: potency means the concentration at half of the fitted maximal effect). Particulars: U2OS GR-GFP nuclear translocation, laser cytometry, 2 h.
For experiment [18], the target named is Cytochrome P450 3A4 (Homo sapiens) (UniProt P08684). As to the kind of experiment: qHTS Assay for Activators of Cytochrome P450 3A4 (AID 885). Further: nearly all actives have a fitted effect of over 65% in size. As to conditions: recombinant CYP3A4, Luciferin-PPXE luminescence, 60 min; series mostly up to 57.1 µM. The method in brief: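 Using 20nM recombinant human CYP3A4 in potassium phosphate (200mM), substrate Luciferin-PPXE at 25uM, luminescent luciferin detection followed a 60-min RT NADPH reaction; data scaled to 57 uM ketoconazole.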

Experiment [19] can be described thus: Cell Viability qHTS for small molecule stabilizers of the endoplasmic reticulum resident proteome (AID 1508629). As to conditions: cell viability counter-screen, 100 nM thapsigargin for final 4 h.

Each structure is given as a SMILES string. Inconclusive results are not listed. Calls of active or inactive are those of the source. Unless noted, the call rests on the fitted dose curve; in most records, active means well fitted curve in the direction sought with a large enough effect; inconclusive means small, poorly fitted or top-dose-only effect, or another doubt; inactive means no such curve, though single readings can be large; an effect the other way counts as inactive or inconclusive. Bounds are passed on as bounds.

Lysosomal acid glucosylceramidase (Homo sapiens), sequence (P04062 whole entry, looked up): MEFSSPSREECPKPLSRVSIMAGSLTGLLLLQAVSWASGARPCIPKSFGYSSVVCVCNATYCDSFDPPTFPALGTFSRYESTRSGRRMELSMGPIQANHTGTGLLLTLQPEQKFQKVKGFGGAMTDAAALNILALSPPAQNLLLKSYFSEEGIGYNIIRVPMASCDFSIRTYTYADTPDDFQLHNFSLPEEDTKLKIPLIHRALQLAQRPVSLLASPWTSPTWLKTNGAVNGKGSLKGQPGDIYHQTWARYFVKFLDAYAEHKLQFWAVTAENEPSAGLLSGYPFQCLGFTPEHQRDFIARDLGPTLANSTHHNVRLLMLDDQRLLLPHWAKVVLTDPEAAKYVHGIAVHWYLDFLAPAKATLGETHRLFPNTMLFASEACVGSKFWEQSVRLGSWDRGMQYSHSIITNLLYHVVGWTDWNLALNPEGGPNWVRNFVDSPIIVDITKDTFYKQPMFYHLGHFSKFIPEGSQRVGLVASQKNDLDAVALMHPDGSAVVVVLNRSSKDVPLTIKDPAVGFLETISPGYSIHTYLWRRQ
Dual specificity protein kinase CLK4 (Homo sapiens), sequence (Q9HAZ1 whole entry, looked up): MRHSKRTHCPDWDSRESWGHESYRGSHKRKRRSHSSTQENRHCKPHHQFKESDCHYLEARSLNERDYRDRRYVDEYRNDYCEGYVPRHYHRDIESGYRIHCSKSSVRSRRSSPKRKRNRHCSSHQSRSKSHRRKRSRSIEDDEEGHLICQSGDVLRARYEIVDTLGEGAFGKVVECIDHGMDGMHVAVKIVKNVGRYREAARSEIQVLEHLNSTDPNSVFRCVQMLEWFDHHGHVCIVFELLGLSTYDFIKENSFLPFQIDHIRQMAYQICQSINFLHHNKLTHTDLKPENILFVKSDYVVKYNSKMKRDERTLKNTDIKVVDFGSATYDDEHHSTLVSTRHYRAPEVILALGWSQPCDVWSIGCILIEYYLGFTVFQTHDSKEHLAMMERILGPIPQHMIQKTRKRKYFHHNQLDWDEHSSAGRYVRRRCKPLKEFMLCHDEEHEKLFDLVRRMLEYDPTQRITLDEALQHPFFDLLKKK
Cytochrome P450 1A2 (Homo sapiens), sequence (P05177 whole entry, looked up): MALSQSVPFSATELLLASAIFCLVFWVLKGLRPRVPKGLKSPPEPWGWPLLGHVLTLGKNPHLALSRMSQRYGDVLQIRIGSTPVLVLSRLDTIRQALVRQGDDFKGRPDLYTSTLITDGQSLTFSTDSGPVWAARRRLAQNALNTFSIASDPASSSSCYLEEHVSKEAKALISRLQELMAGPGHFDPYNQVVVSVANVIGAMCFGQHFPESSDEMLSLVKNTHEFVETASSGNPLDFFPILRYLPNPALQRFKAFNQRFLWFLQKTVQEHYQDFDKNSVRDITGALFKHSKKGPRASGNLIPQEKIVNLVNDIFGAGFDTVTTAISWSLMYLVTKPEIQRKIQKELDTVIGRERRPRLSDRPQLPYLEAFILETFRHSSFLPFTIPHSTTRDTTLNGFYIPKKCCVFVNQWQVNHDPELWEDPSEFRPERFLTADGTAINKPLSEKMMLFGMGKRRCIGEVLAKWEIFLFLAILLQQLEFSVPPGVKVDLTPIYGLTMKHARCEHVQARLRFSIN
3',5'-cyclic-AMP phosphodiesterase 4B (Homo sapiens), sequence (Q07343 whole entry, looked up): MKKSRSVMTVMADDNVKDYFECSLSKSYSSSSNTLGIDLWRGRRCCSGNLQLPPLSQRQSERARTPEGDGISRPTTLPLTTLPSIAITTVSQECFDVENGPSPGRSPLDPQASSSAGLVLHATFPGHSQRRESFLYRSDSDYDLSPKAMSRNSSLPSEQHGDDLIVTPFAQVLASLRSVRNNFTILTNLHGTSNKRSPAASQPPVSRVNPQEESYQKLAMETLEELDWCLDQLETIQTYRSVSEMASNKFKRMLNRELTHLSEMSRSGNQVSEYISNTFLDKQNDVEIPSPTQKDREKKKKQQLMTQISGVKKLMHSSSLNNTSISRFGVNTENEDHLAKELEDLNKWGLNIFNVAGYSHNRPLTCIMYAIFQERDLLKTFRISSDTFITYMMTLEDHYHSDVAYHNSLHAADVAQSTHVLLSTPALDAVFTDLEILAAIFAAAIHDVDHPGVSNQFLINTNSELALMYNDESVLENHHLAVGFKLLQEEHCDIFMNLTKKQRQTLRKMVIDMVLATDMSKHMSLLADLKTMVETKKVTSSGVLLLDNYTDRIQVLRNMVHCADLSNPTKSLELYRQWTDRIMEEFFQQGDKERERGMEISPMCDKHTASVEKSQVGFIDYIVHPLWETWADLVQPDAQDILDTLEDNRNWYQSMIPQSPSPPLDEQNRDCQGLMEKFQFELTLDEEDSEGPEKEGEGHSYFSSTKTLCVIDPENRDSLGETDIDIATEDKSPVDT
Glucocorticoid receptor (Homo sapiens), sequence (P04150 whole entry, looked up, the tested form may be a part): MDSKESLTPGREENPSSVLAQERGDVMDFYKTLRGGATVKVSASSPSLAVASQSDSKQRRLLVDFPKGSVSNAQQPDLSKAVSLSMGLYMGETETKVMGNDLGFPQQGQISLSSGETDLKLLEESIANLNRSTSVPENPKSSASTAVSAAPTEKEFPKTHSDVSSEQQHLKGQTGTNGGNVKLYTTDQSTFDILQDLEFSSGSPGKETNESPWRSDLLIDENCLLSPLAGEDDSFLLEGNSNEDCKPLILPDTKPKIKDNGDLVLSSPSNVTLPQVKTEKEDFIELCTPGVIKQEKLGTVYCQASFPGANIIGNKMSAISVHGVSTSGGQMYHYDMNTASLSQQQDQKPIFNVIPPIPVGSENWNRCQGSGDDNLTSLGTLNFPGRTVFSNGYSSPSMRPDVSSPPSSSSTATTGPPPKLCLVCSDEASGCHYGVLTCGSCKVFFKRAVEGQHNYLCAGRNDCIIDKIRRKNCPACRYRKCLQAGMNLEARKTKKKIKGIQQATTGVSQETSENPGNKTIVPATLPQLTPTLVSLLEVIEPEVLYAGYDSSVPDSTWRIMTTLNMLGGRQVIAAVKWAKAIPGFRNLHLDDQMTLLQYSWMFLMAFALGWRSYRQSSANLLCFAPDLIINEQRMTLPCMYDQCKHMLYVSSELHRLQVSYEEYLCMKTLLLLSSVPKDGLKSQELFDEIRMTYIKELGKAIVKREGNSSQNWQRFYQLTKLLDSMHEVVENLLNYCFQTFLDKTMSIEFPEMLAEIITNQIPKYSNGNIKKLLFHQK
Cytochrome P450 3A4 (Homo sapiens), sequence (P08684 whole entry, looked up): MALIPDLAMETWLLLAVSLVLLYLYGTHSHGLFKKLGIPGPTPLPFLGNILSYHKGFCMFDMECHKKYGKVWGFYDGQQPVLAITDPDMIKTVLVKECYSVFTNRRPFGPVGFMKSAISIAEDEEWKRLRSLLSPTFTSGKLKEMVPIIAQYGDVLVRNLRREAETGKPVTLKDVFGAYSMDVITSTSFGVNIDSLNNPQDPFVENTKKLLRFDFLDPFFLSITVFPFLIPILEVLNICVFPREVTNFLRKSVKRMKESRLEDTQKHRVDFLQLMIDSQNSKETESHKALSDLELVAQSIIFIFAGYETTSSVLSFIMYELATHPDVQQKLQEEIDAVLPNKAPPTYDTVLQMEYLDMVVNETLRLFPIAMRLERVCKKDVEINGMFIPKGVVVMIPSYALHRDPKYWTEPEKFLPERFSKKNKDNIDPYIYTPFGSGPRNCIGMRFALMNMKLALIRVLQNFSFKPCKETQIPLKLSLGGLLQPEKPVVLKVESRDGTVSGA
Cytochrome P450 2C9 (Homo sapiens), sequence (P11712 whole entry, looked up): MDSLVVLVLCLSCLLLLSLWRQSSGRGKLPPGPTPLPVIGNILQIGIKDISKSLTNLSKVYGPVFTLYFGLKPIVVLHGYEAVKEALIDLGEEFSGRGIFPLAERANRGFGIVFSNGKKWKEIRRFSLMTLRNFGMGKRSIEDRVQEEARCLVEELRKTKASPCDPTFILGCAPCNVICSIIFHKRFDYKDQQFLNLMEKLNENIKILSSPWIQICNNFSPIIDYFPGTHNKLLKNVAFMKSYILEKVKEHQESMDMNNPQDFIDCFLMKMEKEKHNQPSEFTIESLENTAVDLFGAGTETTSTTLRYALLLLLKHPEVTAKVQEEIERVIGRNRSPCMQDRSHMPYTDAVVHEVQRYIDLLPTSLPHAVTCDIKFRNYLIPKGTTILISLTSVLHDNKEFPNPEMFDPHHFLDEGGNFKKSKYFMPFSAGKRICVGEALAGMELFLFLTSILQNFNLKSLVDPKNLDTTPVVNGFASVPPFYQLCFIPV
Ubiquitin carboxyl-terminal hydrolase 1 (Homo sapiens), sequence (O94782 whole entry, looked up): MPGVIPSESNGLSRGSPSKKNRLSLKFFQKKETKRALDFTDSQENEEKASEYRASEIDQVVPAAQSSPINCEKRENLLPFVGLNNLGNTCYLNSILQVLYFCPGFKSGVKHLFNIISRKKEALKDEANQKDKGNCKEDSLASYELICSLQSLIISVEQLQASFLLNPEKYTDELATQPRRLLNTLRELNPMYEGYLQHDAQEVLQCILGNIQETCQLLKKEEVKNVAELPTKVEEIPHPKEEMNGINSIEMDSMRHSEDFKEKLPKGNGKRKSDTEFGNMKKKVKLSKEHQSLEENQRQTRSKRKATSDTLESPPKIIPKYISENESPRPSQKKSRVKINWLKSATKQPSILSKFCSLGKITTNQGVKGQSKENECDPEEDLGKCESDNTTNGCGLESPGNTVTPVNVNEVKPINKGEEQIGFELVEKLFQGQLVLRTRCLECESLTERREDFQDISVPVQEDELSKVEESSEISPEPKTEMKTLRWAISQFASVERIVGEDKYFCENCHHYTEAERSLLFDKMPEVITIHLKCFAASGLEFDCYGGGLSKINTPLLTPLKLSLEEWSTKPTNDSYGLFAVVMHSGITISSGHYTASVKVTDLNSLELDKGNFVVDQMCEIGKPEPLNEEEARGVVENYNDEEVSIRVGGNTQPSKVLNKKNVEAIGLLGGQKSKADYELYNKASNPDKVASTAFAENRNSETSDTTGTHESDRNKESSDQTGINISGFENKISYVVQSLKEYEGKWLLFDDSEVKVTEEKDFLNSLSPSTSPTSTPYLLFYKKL

As for `FC(F)(F)c1ccccc1-c1nccc(N2CCNCC2)n1`, the Potency was > 11.4 µM (inactive) in [1], 10 µM (active) in experiment [3], > 46 µM (inactive) in experiment [6] and 15.8 µM (active) in [16]. Besides, the activity change, negative = inhibition in [2] was -4.79% (inactive); in experiment [4], -3.28% (inactive); in experiment [9], 37.4% [at 2.29 µM] (inactive); in experiment [10] (at 57.5 µM (top of the series)), 4.7% (inactive). For the same molecule, in [5], the activity, negative = inhibition is 9.61% (inactive). In addition, the call in experiment [7] was inactive. Moreover, the Potency result in experiment [8], in experiment [11], in [12], in experiment [13], in experiment [14] and in experiment [15] was “inactive” throughout. For the same molecule, the figures for the max response in experiment [10] (measured here: cell count channel max response) and in experiment [10] (measured here: lipid channel max response) were 10.7% and 12.2%, respectively.

Regarding `Fc1ccc(Nc2ccnc(-c3ccccc3C(F)(F)F)n2)cc1`, the Potency in experiment [1] is > 11.4 µM (inactive); in experiment [3] it was 2 µM (active); in experiment [17] it was > 46 µM (inactive); in experiment [6] it was > 46 µM (inactive); in [16], 50.1 µM (active). Further, the activity change, negative = inhibition in experiment [2] is -7.91% (inactive); in [4], -6.61% (inactive). In addition, in experiment [5], the activity, negative = inhibition was 3.25% (inactive). Further, in experiment [7], the molecule was classed as inactive. Moreover, the Potency entry in experiment [8], in experiment [18], in experiment [11], in [12], in experiment [13] and in experiment [15] was “inactive” each time. Further, the max response in experiment [19] is -1.83% (inactive).

Take `O=c1c(-c2cccs2)nc2cnc(N3CCNCC3)nc2n1-c1ccccc1`: the Potency is > 11.4 µM (inactive) in experiment [1], 2.51 µM (active) in experiment [3], > 9.22 µM (inactive) in [17] and > 46 µM (inactive) in experiment [6]. In experiment [7], the outcome was inactive. Moreover, the Potency entry in experiment [8], in [18], in experiment [15] and in experiment [16] was “inactive” in each case. Besides, the max response in experiment [19] is 6.37% (inactive).
